Screening data deposited in PubChem by National Center for Advancing Translational Sciences (NCATS).
TDP1 cell CPT: qHTS for Inhibitors of human tyrosyl-DNA phosphodiesterase 1 (TDP1): qHTS in cells in presence of CPT; chicken DT40 Tdp1-/-;hTDP1 cells + 20 nM CPT, ATP luminescence, 48 h; Potency, µM (top dose mostly 46.2 µM), for the others: at the highest dose activity change, negative = growth inhibition, actives largely listed as inhibitors; 12% of 420,000 active; also: nearly all actives have a fitted effect of over 55% in size
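Chicken DT40 Tdp1-/- cells stably complemented with human TDP1 were seeded at 400 cells/well in medium containing 20 nM camptothecin, exposed to pin-transferred compounds, and grown at 37 °C for at least 48 hr. Viability was read as ATP luminescence.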
HT1080NT lethal: qHTS for induction of synthetic lethality in tumor cells producing 2HG: qHTS for the HT-1080-NT fibrosarcoma cell line; 1.6% of 360,000 active; Potency, µM (titrated, usually from 46.1 µM), without a hit: at the highest dose activity, negative = less viability, hits mostly cytotoxic; HT-1080-NT fibrosarcoma viability, CellTiter-Glo ATP luminescence, 48 h;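 also: NT is the 2HG producing partner of a matched IDH1 knockdown line; 0% = DMSO-treated cells and -100% = media-only wells without cells; nearly all actives have a fitted effect of over 55% in size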
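A 48-hour cytotoxicity screen used HT-1080-NT cells plated 2 hours before compound delivery. ATP-based CellTiter-Glo luminescence measured viability, normalized to DMSO and no-cell controls.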
TDP1 cell noCPT: qHTS for Inhibitors of human tyrosyl-DNA phosphodiesterase 1 (TDP1): qHTS in cells in absence of CPT. Potency, µM (titrated, usually from 46.2 µM), inactives show at the top dose activity change, negative = growth inhibition, actives largely listed as inhibitors. DT40 Tdp1-/- hTDP1 cells, no CPT, ATP luminescence, 48 h. AID 686978, 2013. 15% of 420,000 active; also: nearly all actives have a fitted effect of over 55% in size
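Camptothecin absent (DMSO only). Human TDP1-complemented DT40 knockout cells, 400 cells/well, 37 °C for minimum 48 hr; ATP measured via CellTiter-Glo, 30 min dark incubation, luminescence.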
KB-V1 MDR tox: qHTS assay for MDR1-selective chemotherapeutics: Primary screen using the drug-selected MDR subline cells KB-V1; KB-V1 MDR cells viability, CellTiter-Glo, 72 h; Potency, µM (top dose mostly 46.1 µM), hits mostly cytotoxic; 3.4% of 400,000 active; also: nearly all actives have a fitted effect of over 60% in size
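Cytotoxicity via CellTiter-Glo luminescence after 72 h compound exposure at 37 degrees C. Cells: drug-selected KB-V1 line, DMEM phenol-red free plus 10% FBS. Compounds tested at multiple concentrations; normalized data fitted to concentration-effect curves.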
HT1080 IDH1KD tx: qHTS for induction of synthetic lethality in tumor cells producing 2HG: qHTS for the HT-1080-IDH1KD cell line; HT-1080 IDH1 knockdown viability, ATP luminescence, 48 h; Potency, µM (doses to about 46.1 µM), without a hit: at the highest dose activity, negative = toxicity, hits mostly cytotoxic; 2% of 360,000 active; AID 686971, 2013;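 also: 0% = DMSO wells and -100% = cell-free medium wells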
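In this qHTS, HT-1080 cells depleted of IDH1 are exposed for 48 h at 37 °C to compound titrations. Toxicity is scored from CellTiter-Glo luminescence, with DMSO as full viability and medium alone as none.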
KB-3-1 tox: qHTS assay for MDR1-selective chemotherapeutics: Primary screen using the parental adenocarcinoma cell KB-3-1; Potency, µM (series often up to 46.1 µM), most hits filed as cytotoxic; 1.4% of 400,000 active; KB-3-1 viability, CellTiter-Glo ATP luminescence, 72 h; also: nearly all actives have a fitted effect of over 60% in size
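Parental KB-3-1 viability, qHTS format: 72 h compound exposure, 37 °C; CellTiter-Glo; media-only wells and DMSO plates as controls; concentration-effect fits on corrected data.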
* hit, by the source's call; i = inactive; ? = inconclusive; / = no result shown; ! = not active in a repeat. In the library only some 19% were active in any assay of this set; here they are far more common. Calls follow the shape of the dose curve; as a rule, active = well fitted curve in the direction sought with a large enough effect; inconclusive = small, poorly fitted or top-dose-only effect, or another doubt; inactive = no such curve, though single readings can be large; an effect the other way counts as inactive or inconclusive. Unless noted, % is scaled to controls: 0 for no effect and ±100 for the full control effect; potency is read from the fitted curve at half-maximal effect.

SMILES | TDP1 cell CPT | HT1080NT lethal | TDP1 cell noCPT | KB-V1 MDR tox | HT1080 IDH1KD tx | KB-3-1 tox
C=CCN(CC=C)Cc1cc(=O)oc2ccc3ccccc3c12 | 16.4µM* | ? | 16.4µM* | i | ? | ?
COc1ccc(CCNC(=O)c2ccc3c(SCC(=O)O)c4c(nc3c2)CCCC4)cc1OC | 0.4% | 2.8% | 11.6% | i | -3.4% | i
CCC(=O)NC(c1cc(Cl)c2cccnc2c1O)C(C)C (stereo not drawn) | / | / | / | ? | / | i
O=C(/C=C1\NC2(CCCC2)Cc2ccccc21)C(=O)N/N=C/c1ccccc1O | 3.66µM* | 23.1µM* | 2.06µM* | ? | ? | ?
Cc1ccc(OCC(=O)OCC(=O)NC2CCCCCC2)cc1C | -29.4% | -0.7% | -19.2% | i | -0.4% | i
COc1cc(NC(=O)c2csc(N)n2)cc(C(=O)Nc2cccc(C(F)(F)F)c2)c1 | 4.61µM* | 16.4µM* | 2.91µM* | 7.31µM*! | 20.6µM* | 5.8µM*
CO/N=C/C(=N\Nc1ccc(C)cc1)C(=O)c1ccc(OC)cc1 | 4.11µM* | ? | 3.26µM* | 4.61µM* | 2.91µM* | 5.17µM*
CCCOC(=O)c1cccc(NC(=O)C(C)(C)C)c1 | ? | -0.8% | ? | i | -11.1% | i
CCN(CC)S(=O)(=O)c1ccc(N2CCOCC2)c(NC(=O)c2ccc3ccccc3c2)c1 | ? | 3.5% | 20.6µM* | i | -2.5% | i
CC1CCN(C(=O)Nc2ccc3nsnc3c2)CC1 | -0.5% | 5.6% | -21.1% | i | 21.8% | i
COc1ccccc1NC(=S)NC1CCCCCCCCCCC1 | 10.3µM* | -27.0% | 20.6µM* | i | ? | ?
CS(=O)(=O)c1cccc(C(=O)Nc2ccc3c(c2)OCCCO3)c1 | 4.0% | -2.0% | 15.9% | ? | 13.3% | i
NC(=O)c1ccc(-n2nnnc2SCC(=O)Nc2ccccc2-c2ccccc2)cc1 | ? | -7.2% | 16.4µM* | i | -1.5% | i
Cc1ccc(NC(=S)N=Nc2c(O)n(C)c3ccc(S(=O)(=O)N4CCOCC4)cc23)cc1 | 2.59µM* | -3.4% | 2.59µM* | i | ? | ?
CCOc1ccccc1CNCCCSc1nnnn1C | -1.0% | / | -15.4% | i | / | i
CCN1C(=O)[C@@H]2[C@@H]3CN(S(=O)(=O)c4ccc(C)cc4)[C@@H](c4ccccc4Cl)[C@@H]3C(=O)C[C@@H]2C1=O | ? | 0.9% | ? | i | 9.0% | i
Cc1ccccc1Nc1nn2c(=O)c3ccccc3nc2s1 | ? | 4.3% | ? | i | 3.4% | i
O=C1/C(=C/c2ccc([N+](=O)[O-])cc2)C=C(c2ccccc2)N1c1ccc(O)cc1 | 5.17µM* | -15.4% | 2.91µM* | 5.8µM* | ? | ?
O=C1c2ccccc2C(O)N1Cc1cccs1 (stereo not drawn) | 3.5% | -0.3% | 7.1% | i | 4.4% | i
O=C(CCCCCBr)N1CCC(CC2CC(c3cccc(Br)c3)=NO2)(C(=O)NCC2CCCCC2)CC1 (stereo not drawn) | ? | ? | 20.6µM* | i | -4.7% | ?
